# Hit rate of the full screen: of about 300,000 compounds, about 3,200 (1.1%) were called active.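 The calls were made as follows: active = inhibition above the campaign mean inhibition plus 3 SD (cut at about 35% in these data); inactive = the rest.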 The sample as a whole holds a higher share of actives than the screen did.
# Biological target: Glutathione S-transferase omega-1 (Homo sapiens) (UniProt P78417)
# Assay: human GSTO1 enzyme inhibition – biochemical, fluorescence polarization, counter-screen for RBBP9 inhibitor project, primary screen (AID 1974);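 also: 0% = GSTO1-1 with DMSO and 100% = wells lacking GSTO1-1 enzyme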
# Settings: recombinant GSTO1, activity-based probe fluorescence polarization; at 5.96 µM; hits give high values
# Chain of Glutathione S-transferase omega-1 (Homo sapiens) (P78417 whole entry, looked up): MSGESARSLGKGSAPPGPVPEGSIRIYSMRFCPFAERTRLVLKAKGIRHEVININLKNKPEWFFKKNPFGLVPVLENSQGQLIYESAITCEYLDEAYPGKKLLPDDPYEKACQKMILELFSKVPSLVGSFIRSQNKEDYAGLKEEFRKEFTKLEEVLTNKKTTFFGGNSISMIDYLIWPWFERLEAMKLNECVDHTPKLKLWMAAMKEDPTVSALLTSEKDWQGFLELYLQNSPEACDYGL
row,Compound,inhibition
1,Cc1cc(=O)[nH]c(SCc2ccc(Cl)cc2)n1,-4.37% (inactive)
2,COc1cc(/C=N/NC(=O)c2cc(C)n(-c3ccc(F)cc3)c2C)cc(OC)c1O,35.7% (active)
3,CN(C)CCN(C(=O)CN1C(=O)c2ccccc2C1=O)c1nc2cc3c(cc2s1)OCCO3,1.93% (inactive)
4,O=C(c1cc(C(=O)N2CCN(c3ccc(F)cc3)CC2)cc([N+](=O)[O-])c1)N1CCN(c2ccc(F)cc2)CC1,2.3% (inactive)
5,CC1=C/C(=N\OS(=O)(=O)c2ccccc2)C=CC1=O,49.7% (active)
6,Cc1ccc(SCC2=NNC(=O)C2)cc1,42.2% (active)
7,COc1ccc(CC2c3cc(OC)c(OC)cc3CC[N+]2(C)CCC(=O)OCCCCCOC(=O)CC[N+]2(C)CCc3cc(OC)c(OC)cc3C2Cc2ccc(OC)c(OC)c2)cc1OC (stereo not given),11.1% (inactive)
8,CO[C@@H]1[C@@H](OC(N)=O)[C@@H](O)C(Oc2ccc3c(O)c(NC(=O)c4ccc(O)c(CC=C(C)C)c4)c(=O)oc3c2C)OC1(C)C (stereo not given in full),2.82% (inactive)
9,O=C(CCCn1c(SCC(=O)c2ccc(F)cc2)nc2ccccc2c1=O)NCc1ccco1,5.62% (inactive)
10,COc1ccc(C(CNC(=O)c2cccc(S(=O)(=O)Nc3ccccc3Cl)c2)N2CCOCC2)cc1 (stereo not given),-26.9% (inactive)
11,Cc1cc(Cl)c(S(=O)(=O)NCC2CCCO2)cc1OCC(N)=O (stereo not given),-0.4% (inactive)
12,Cc1ccc(NC(=O)CSc2cccc3cccnc23)c(C)c1,14.1% (inactive)
13,O=[N+]([O-])c1ccccc1NCc1ccc(Cl)cc1,1.08% (inactive)
14,COc1ccc(S(=O)(=O)N2CCCCC2)cc1NC(=O)COc1ccccc1,-8.4% (inactive)
15,Cc1n[nH]c(=O)c2c(NC(=O)CSc3ccccc3F)oc(C)c12,-2.53% (inactive)
16,COc1cc(/C=C2/C(=O)NN(c3cccc(Cl)c3)C2=O)cc(Br)c1O,-21.9% (inactive)
17,O=C(NCCN1CCOCC1)c1cc(-c2cccs2)nc2ccccc12,-2.35% (inactive)
18,CC(=O)N(Cc1cc(=O)[nH]c2ccccc12)c1ccc(C)cc1C,-13.1% (inactive)
19,CCCC1C(=O)N2C(N(C)C)=Nc3ccc(C)cc3N2C1=O (stereo not given),-1.7% (inactive)
20,COc1ccccc1C(=O)NCCC(=O)NN1C(=O)NC2(CCCCC2)C1=O,0.1% (inactive)
21,CCN1CCN(c2ccc(S(=O)(=O)N3CCCCC3)cc2NC(=O)c2cccc(NC(C)=O)c2)CC1,0.88% (inactive)
22,NC(=O)C1=C[C@@H](c2ccc3c(c2)OCO3)C[C@@H](OCCCCO)O1,14.6% (inactive)
23,CCc1cccc(NC(=O)CCC(=O)O)c1,1.54% (inactive)

row,Compound,inhibition
1,O=C1c2ccccc2C(=O)c2c1cccc2N1CCN(C/C=C/c2ccccc2)CC1,1.48% (inactive)
2,c1coc(-c2nc3nc4ccccc4n3nc2-c2ccco2)c1,47.1% (active)
3,Cc1ccc2occ(/C=N/NC(=O)c3ccccc3C)c(=O)c2c1,23.9% (inactive)
4,CC(C)N(Cc1ccccc1)C(=O)COC(=O)c1ccccc1SCC(=O)N1CCCC1,8.57% (inactive)
5,COc1ccc(NC(=O)CSc2ncnc3[nH]ncc23)cc1,36.4% (active)
6,COC(=O)CCCC1=CC2=CC(=O)C(C)(OC(=O)c3cccs3)C(=O)C2=CN1CC(C)C (stereo not given),19.4% (inactive)
7,COC1(C2=NCCN2)COc2ccccc2O1 (stereo not given),10.3% (inactive)
8,CNC(C)C#Cc1ccc2sc3cc(OC)c(OC)cc3c(=O)c2c1 (stereo not given),0.59% (inactive)
9,O=C(NCCS(=O)(=O)N1CCN(c2ccccc2)CC1)c1ccco1,1.82% (inactive)
10,CCC(C)Cn1c(O)cc2nn(-c3nc4ccccc4s3)c(=O)c-2c1C (stereo not given),36% (active)
11,CCN(CCCNC(=O)c1ccc2c(c1)NC(=O)CN2C)c1cccc(C)c1,52.9% (active)
12,CCc1nnc(NC(=O)CCC(=O)O)s1,3.28% (inactive)
13,Clc1ccc(N/N=C/c2cccs2)nn1,6.83% (inactive)
14,Cc1cc(C(=O)N/N=C/c2ccc(O)c([N+](=O)[O-])c2)c(C)n1-c1ccc(F)cc1,23.2% (inactive)
15,CCN1C(=O)[C@@H]2[C@@H](c3ccc(-c4ccccc4)cc3)N3CCCC[C@@]3(C(=O)OC)[C@@H]2C1=O,-2.94% (inactive)
16,Cc1ccc(NC(=O)CN(C)C(=O)Cn2nnc(-c3ccccc3)n2)cc1,1.43% (inactive)
17,C/C(=N\NC(=O)CC(C)C)c1c(C(F)(F)F)[nH]n(-c2nc3ccccc3s2)c1=O,-27.6% (inactive)
18,COc1ccc(CN(C)C(=O)CC(c2ccccc2)c2ccccc2)cc1,-5.61% (inactive)
19,O=C1C(Cl)=C(N2CCOCC2)C(=O)N1c1ccccc1,3.26% (inactive)
20,COC(=O)CCCC1=CC2=CC(=O)C(C)(OC(=O)c3cccs3)C(=O)C2=CN1CC1CC1 (stereo not given),43.3% (active)
21,C=CCNC(=O)c1ccccc1SCc1c(C)noc1C,55.2% (active)
22,O=C(OCC(=O)N1CCCC1=O)c1cc(S(=O)(=O)N2CCOCC2)ccc1Cl,82% (active)
23,CCc1nnc(NC(=O)CSc2nnc(Cc3ccccc3)n2-c2ccc(OC)cc2)s1,-0.09% (inactive)

row,Compound,inhibition
1,CN(C)C(=O)N=NC(=O)N(C)C,1.15% (inactive)
2,COc1ccc(NC(=O)CSc2nnc(Cc3ccccc3)c(=O)n2N)cc1,36.1% (active)
3,CC1CCN(C(=O)COC(=O)c2cc(S(=O)(=O)N3CCOCC3)ccc2Cl)CC1,-3.67% (inactive)
4,O=C(CNC(=O)C1COc2ccccc2O1)N/N=C/c1cc(Br)c(O)c(Br)c1 (stereo not given),-6.29% (inactive)
5,COC(=O)c1cc(CNC(=O)CC(C)c2ccccc2)ccc1OC (stereo not given),3.39% (inactive)
6,Cc1ccc(/C=C2\SC(=S)N(CCC(=O)Nc3ccc(O)cc3)C2=O)cc1,-1.64% (inactive)
7,O=C(OCC1O[C@@H](OC(=O)c2cc(O)c(O)c(O)c2)[C@@H](OC(=O)c2cc(O)c(O)c(O)c2)[C@@H](OC(=O)c2cc(O)c(O)c(O)c2)[C@@H]1OC(=O)c1cc(O)c(O)c(O)c1)c1cc(O)c(O)c(O)c1 (stereo not given in full),43.9% (active)
8,CCC1(CC)C(=O)C2=C3C1[C@H](C(=O)OC)C=C(C(=O)OC)C[C@H]3[C@H]1C(=O)N(Cc3ccccc3)C(=O)[C@H]1[C@H]2C (stereo not given in full),1.43% (inactive)
9,Cc1cc(N2CCN(S(=O)(=O)c3ccc(C)c(C)c3)CC2)c2ccccc2n1,-2.63% (inactive)
10,CN1c2ccc(C=O)c3c(C=O)ccc(c23)N(C)C1(C)C,72.9% (active)
11,CCN(CC)CCn1c2c(c(SCC(=O)Nc3nc4ccccc4s3)nc1=O)CCCC2,-6.43% (inactive)
12,O=S(=O)(O)Oc1c[nH]c2ccccc12,62.3% (active)
13,Oc1ccc(N=Nc2nccs2)c(O)c1,36.6% (active)
14,Cc1[nH][nH]c(=O)c1C(c1ccc2c(c1)OCO2)c1c(C)[nH][nH]c1=O,17.4% (inactive)
15,COC(C[C@@H](O)C[C@H](O)[C@H](C)OCc1ccccc1)OC,3.16% (inactive)
16,O=C(NCc1ccccn1)Nc1ccc(Cl)cc1,-3.8% (inactive)
17,NC(=O)C1CCN(C(=O)c2cn(-c3ccccc3)nc2-c2cccnc2)CC1,4.31% (inactive)
18,CCOc1ccc(/C=C/C(=O)N(CC)CC(=O)NCc2cccs2)cc1OC,19.7% (inactive)
19,CC(C)CCN1CCN=C1N(C)C,-2.91% (inactive)
20,Cc1ccc(C)c(OCC(=O)N2CCN(C(=O)c3ccco3)CC2)c1,-2.08% (inactive)
21,COc1ccc(NC(=O)CSc2nc(C)cs2)cc1,4.13% (inactive)
22,CCOC(=O)c1cnc2nc(SCc3ccccc3Cl)[nH]n2c1=O,-25.6% (inactive)
23,Fc1cccc(Cl)c1CSc1ccc(-c2ccco2)nn1,3.45% (inactive)

row,Compound,inhibition
1,OCC[C@H]1C[C@H](O)[C@@H](O)[C@]2(Cc3ccccc3CO2)O1,2.49% (inactive)
2,COc1ccc(N=C(C)c2sc3ccccc3c2O)cc1,3.42% (inactive)
3,CCN(CC(=O)Nc1ccccc1C(F)(F)F)C(=O)CSCc1c(C)noc1C,-6.06% (inactive)
4,CCOc1ccc(NC(=O)CSc2nc3c(c(=O)n2-c2ccccc2OC)SCC3)cc1,9.5% (inactive)
5,COc1ccc(N(C(=O)c2cccnc2)S(=O)(=O)c2ccc3c(c2)n(C)c(=O)n3C)cc1,9.41% (inactive)
6,CN(C)CCc1c[nH]c2ccc(Cn3cncn3)cc12,4.56% (inactive)
7,CN(C)C1=NC[C@H](Cc2ccccc2)N1CCc1ccc(F)cc1,0.73% (inactive)
8,O=C(Nc1cc(N2CCOCC2)ncn1)NC1(C(F)(F)F)Oc2ccc(Cl)cc2O1 (stereo not given),57.4% (active)
9,CCOC(=O)c1ccc(NC(=O)c2c(N)n(C)c(=O)[nH]c2=O)cc1,-7.15% (inactive)
10,COc1ccc(NC(=O)CN(C)C(=O)c2cc(-c3ccc(C)o3)nc3ccccc23)cc1,5.17% (inactive)
11,COc1ccc2c(c1)C(=O)Nc1cc(Cl)ccc1N2,9.43% (inactive)
12,COc1ccc(CCNC(=O)COC(=O)C2CCCCC2)cc1,3.87% (inactive)
13,CC(CCN1CCN=C1N(C)C)c1ccccc1 (stereo not given),4.27% (inactive)
14,CSc1ccccc1NC(=O)c1cnc2sc(C)cn2c1=O,-0.65% (inactive)
15,Cc1c(-c2cccc(Cl)c2)nc2ccccc2c1C(=O)OCC(=O)N(C)C1CCS(=O)(=O)C1 (stereo not given),-6.81% (inactive)
16,CCC(C)(C)NC(=O)C1c2ccccc2Oc2ccccc21,3.61% (inactive)
17,COc1ccc(C)cc1Nc1nc(-c2c(C)[nH]c3ccccc23)cs1,0.17% (inactive)
18,COC1=C(N2CCOCC2)C(=O)c2ccccc2C1=O,57.8% (active)
19,N#CC1=C(N)C(C#N)(C#N)[C@H](c2ccsc2)[C@H]2COCC=C12,10.3% (inactive)
20,CN1CCN(c2ccc(NC(=O)c3ccccc3)cc2)CC1,2.04% (inactive)
21,O=C(c1nnc(-c2ccc(Cl)cc2)o1)C1CCCC1,-2.2% (inactive)

# — PubChem BioAssay AID1974 (The Scripps Research Institute Molecular Screening Center, 2009)
